# Laboratory results: publication PMC7862700, “An all-to-all approach to the identification of sequence-specific readers for epigenetic DNA modifications on cytosine”
# Assays:
# Test in all cases: DAPPL (digital affinity profiling via proximity ligation, sequencing); 10 mM Tris-HCl pH 7.5, 50 mM NaCl, 1 mM DTT, 4% glycerol, room temperature, 30 min; GST-TFs on glutathione beads, 16-mer random dsDNA library, 0.1% formaldehyde crosslink after washing; high values mean tight binding
# Conditions in all cases: protein: recombinant; tags: N-terminal GST; dsDNA, one strand shown
# [1] = target: T1, FLI1 (Homo sapiens, UniProt Q01543 1-452)
# T1 sequence: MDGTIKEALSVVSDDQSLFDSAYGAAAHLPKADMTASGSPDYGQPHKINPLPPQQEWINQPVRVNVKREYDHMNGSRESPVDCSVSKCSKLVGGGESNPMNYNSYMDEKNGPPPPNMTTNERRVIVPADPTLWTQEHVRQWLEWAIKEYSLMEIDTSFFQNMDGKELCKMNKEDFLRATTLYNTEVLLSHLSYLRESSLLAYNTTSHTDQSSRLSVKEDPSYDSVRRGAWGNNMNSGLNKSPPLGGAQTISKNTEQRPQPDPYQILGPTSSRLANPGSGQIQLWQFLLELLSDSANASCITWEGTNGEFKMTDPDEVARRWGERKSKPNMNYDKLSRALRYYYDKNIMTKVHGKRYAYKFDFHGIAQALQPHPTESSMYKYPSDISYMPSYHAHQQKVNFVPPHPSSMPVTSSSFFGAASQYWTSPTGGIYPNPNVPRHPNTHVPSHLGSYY
# In short: (§1)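 Yeast served to express human transcription factors as GST fusions, which were then captured on glutathione beads and labelled with DNA barcodes. Pooled with a tag-only sample, they were incubated with 200 nmole of a 16-mer random double-stranded DNA library for 30 min at room temperature in Tris/NaCl/DTT/glycerol buffer, washed, crosslinked with 0.1% formaldehyde, ligated by proximity, amplified by PCR and sequenced. Dividing each hexamer's read frequency for a factor by its frequency for the tag-only sample gives the binding signal.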
# [2] = target: T2, ELK1 (Homo sapiens, UniProt P19419 1-428)
# T2 sequence: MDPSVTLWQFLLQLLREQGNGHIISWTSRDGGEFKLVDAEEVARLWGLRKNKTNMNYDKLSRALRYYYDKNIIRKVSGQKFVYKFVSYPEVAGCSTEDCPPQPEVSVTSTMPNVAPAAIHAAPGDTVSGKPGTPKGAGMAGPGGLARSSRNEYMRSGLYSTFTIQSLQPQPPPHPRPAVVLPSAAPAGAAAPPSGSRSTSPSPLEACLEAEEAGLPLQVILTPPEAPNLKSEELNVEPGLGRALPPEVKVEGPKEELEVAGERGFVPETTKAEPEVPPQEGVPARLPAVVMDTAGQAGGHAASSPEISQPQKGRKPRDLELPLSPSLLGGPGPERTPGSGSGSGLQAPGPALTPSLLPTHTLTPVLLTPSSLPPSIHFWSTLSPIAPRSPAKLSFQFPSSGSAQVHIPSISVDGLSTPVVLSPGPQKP
# In short: as §1
# [3] = target: T3, GABPA (Homo sapiens, UniProt Q06546 1-454)
# T3 sequence: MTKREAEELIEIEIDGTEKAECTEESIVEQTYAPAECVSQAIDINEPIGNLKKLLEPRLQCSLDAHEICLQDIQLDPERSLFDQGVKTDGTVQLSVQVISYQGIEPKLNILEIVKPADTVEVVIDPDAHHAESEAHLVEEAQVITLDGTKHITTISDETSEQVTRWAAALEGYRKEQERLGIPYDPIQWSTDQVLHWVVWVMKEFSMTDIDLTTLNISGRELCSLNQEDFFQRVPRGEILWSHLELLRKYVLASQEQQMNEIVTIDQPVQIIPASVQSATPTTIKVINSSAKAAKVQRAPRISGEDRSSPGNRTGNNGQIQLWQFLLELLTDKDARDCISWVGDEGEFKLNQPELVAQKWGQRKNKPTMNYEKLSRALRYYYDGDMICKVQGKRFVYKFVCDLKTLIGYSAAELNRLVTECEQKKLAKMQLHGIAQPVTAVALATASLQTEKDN
# In short: as §1
# [4] = target: T4, ERG (Homo sapiens, UniProt P11308 1-479)
# T4 sequence: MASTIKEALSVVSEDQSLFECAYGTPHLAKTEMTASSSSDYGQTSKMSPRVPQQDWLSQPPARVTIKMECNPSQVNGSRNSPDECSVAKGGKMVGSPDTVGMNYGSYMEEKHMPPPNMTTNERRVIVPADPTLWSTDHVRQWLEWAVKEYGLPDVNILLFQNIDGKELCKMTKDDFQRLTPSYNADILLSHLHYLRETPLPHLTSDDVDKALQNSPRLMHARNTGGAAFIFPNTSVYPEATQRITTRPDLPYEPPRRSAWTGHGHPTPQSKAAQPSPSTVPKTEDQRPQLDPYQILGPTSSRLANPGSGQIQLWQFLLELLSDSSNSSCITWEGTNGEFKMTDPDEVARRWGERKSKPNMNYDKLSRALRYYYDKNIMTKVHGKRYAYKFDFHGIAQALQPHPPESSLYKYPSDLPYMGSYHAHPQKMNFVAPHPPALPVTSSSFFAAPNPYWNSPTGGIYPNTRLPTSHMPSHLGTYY
# In short: as §1
# [5] = target: ELF1 (Homo sapiens, UniProt P32519 1-619)
# In short: as §1
# [6] = target: T5, EHF (Homo sapiens, UniProt Q9NZC4 1-300)
# T5 sequence: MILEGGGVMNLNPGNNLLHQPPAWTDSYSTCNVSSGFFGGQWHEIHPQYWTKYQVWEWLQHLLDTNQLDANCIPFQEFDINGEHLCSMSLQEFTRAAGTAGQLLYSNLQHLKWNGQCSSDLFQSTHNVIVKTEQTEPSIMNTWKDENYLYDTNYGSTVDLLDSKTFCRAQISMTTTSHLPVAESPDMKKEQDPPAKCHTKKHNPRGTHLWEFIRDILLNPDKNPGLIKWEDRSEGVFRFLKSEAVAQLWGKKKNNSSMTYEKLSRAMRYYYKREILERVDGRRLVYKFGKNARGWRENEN
# In short: as §1
# [7] = target: SPIB (Homo sapiens, UniProt Q01892 1-262)
# In short: as §1
# [8] = target: T6, ELK3 (Homo sapiens, UniProt P41970 1-407)
# T6 sequence: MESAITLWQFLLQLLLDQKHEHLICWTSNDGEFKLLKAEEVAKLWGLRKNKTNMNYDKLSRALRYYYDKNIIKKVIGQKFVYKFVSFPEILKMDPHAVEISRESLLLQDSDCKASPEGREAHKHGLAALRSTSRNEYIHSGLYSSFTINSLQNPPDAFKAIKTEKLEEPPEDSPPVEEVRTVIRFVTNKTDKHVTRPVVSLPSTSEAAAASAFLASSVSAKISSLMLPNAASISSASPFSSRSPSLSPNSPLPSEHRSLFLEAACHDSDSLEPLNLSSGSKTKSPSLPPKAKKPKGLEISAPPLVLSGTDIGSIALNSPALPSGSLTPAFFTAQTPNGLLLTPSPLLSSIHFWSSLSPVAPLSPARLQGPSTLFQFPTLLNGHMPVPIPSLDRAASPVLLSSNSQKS
# In short: as §1
# [9] = target: T7, SPIC (Homo sapiens, UniProt Q8N5J4 1-248)
# T7 sequence: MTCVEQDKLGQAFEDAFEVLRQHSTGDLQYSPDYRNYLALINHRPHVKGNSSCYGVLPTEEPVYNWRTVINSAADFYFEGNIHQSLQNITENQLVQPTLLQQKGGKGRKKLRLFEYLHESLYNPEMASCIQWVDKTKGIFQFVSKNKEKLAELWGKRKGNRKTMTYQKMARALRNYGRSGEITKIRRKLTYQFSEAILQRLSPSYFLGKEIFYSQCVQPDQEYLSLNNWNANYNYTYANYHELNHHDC
# In short: as §1
# [10] = target: ELF4 (Homo sapiens, UniProt Q99607 1-663)
# In short: as §1
# ELF1, sequence (P32519 whole entry): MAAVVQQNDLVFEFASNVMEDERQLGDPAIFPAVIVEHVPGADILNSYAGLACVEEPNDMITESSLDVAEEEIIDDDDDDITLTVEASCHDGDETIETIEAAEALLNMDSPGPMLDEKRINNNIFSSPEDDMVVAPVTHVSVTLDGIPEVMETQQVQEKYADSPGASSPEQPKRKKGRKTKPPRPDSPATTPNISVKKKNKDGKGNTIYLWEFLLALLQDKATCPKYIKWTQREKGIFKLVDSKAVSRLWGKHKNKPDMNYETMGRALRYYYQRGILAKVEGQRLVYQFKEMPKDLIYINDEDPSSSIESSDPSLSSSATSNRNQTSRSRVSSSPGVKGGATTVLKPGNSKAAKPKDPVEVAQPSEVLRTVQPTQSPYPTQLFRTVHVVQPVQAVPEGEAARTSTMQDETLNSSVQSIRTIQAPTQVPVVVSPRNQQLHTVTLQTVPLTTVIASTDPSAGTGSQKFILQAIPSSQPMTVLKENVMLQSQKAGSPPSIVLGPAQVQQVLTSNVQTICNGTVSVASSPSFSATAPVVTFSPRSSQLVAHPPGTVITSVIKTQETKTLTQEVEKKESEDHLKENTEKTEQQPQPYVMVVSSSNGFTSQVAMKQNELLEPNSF
# SPIB, sequence (Q01892 whole entry): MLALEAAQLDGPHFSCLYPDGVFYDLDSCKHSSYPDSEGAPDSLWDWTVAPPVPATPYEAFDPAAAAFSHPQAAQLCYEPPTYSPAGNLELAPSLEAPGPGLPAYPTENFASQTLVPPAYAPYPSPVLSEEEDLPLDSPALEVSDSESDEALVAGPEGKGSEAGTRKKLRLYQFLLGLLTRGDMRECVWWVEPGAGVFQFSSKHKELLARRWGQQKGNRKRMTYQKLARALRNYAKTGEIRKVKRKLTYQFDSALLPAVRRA
# ELF4, sequence (Q99607 whole entry): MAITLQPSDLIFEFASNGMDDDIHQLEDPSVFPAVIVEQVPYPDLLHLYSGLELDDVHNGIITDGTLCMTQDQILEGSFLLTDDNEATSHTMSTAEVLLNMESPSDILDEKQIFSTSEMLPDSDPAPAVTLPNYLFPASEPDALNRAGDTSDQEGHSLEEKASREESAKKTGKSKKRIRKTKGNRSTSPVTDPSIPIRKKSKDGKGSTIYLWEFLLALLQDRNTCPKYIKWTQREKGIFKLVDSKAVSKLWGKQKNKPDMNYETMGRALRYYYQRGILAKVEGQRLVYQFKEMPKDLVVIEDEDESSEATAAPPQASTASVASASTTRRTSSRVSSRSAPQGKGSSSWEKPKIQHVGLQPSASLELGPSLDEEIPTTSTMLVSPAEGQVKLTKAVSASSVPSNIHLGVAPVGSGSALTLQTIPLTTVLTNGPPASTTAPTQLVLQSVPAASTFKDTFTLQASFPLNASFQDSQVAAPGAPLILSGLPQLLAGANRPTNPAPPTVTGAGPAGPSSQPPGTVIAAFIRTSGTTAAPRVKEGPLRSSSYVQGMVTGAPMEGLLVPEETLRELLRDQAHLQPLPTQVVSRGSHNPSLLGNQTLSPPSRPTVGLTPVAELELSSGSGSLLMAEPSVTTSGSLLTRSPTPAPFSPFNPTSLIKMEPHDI
sequence,measurement,setting,value
CGTTGC,binding signal,[1],"1.09 fold enrichment (6-mer frequency, TF over GST control)"
same,binding signal,[2],"1.19 fold enrichment (6-mer frequency, TF over GST control)"
same,binding signal,[3],"1.04 fold enrichment (6-mer frequency, TF over GST control)"
same,binding signal,[4],"1.06 fold enrichment (6-mer frequency, TF over GST control)"
same,binding signal,[5],"1.11 fold enrichment (6-mer frequency, TF over GST control)"
same,binding signal,[6],"1.07 fold enrichment (6-mer frequency, TF over GST control)"
same,binding signal,[7],"1.18 fold enrichment (6-mer frequency, TF over GST control)"
same,binding signal,[8],"1.04 fold enrichment (6-mer frequency, TF over GST control)"
same,binding signal,[9],"1.25 fold enrichment (6-mer frequency, TF over GST control)"
same,binding signal,[10],"1.06 fold enrichment (6-mer frequency, TF over GST control)"
